Assay outcomes as filed in PubChem.
C diff growth – inhibitors of Clostridium difficile growth; Clostridium difficile clinical isolate growth, OD600, 24 h; stronger effect = lower value; growth activity, negative = inhibition, % at 16 µg/mL (by protocol); 0.25% of 86,000 active; AID 1259249;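 active means mean growth activity at or below -80% and every replicate also at or below -80%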
T cruzi growth-1 – inhibitors of T. cruzi proliferation | 5.9% of 77,000 active | T. cruzi beta-gal in NIH3T3, GalScreen luminescence, 90 h | AID 624255 | inhibition, % at 8.34 µM;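 active means mean inhibition above about 93%, with at least 55% of replicates each passing it, limit read from the data, passing the limit was not always enough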
Pf Dd2 inh – inhibitors of Plasmodium falciparum Dd2 growth; P. falciparum Dd2 growth, SYBR Green, 72 h; stronger effect = lower value; activity change, % at 10 µM; 2.3% of 94,000 active; AID 1159554; in the data active means activity change below about -80%
T cruzi growth-2 – blocks T. cruzi growth in NIH3T3 host cells; shares compounds with T cruzi growth-1; T. cruzi beta-gal in NIH3T3, GalScreen luminescence, 90 h; inhibition, % at 8.35 µM; 72% of 5,600 active;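 active means mean replicate inhibition above about 95% and at least 55% of replicates individually reaching it, limit read from the data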
T cruzi growth-3 – blocks T. cruzi growth in NIH3T3 host cells. 21% of 5,600 active. inhibition, % at 2.09 µM. AID 651740. T. cruzi beta-gal in NIH3T3, GalScreen luminescence, 90 h. shares compounds with T cruzi growth-1;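 active means mean inhibition above about 95%, with at least 55% of replicates also reaching it, limit read from the data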
3T3 cytotox – kills mouse NIH/3T3 fibroblasts; shares compounds with T cruzi growth-1; NIH/3T3 viability, CellTiter-Glo ATP luminescence, 90 h; cytotoxicity (signal decrease), % at 8.35 µM; 14% of 5,600 active;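 active means mean signal decrease across replicates above about 35% based on untreated-well scatter, with enough replicates individually passing, limit read from the data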
3T3 cytotox 2 – kills mouse NIH/3T3 fibroblasts | NIH/3T3 viability, CellTiter-Glo ATP luminescence, 90 h | AID 651744 | shares compounds with T cruzi growth-1 | inhibition, % at 24.9 µM | 56% of 5,600 active;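 active means mean loss of cell viability signal at or above a set limit, and enough replicates individually reaching it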
A number is an active result; – = inactive; · = no result shown. Sampled rows, rich in hits. Any-hit rate of the full collection: about 6.8%.

SMILES	C diff growth	T cruzi growth-1	Pf Dd2 inh	others
COCC#Cc1ccc([C@H]2[C@@H](CO)N3C(=O)CN(C(=O)CN4CCOCC4)C[C@@H]23)cc1	–	·	–
CCCC#Cc1ccc2c(c1)O[C@@H](CN(C)CCC)[C@H](C)CN([C@@H](C)CO)S2(=O)=O	·	99.2	–	T cruzi growth-2=101.3;T cruzi growth-3=–;3T3 cytotox=39.3;3T3 cytotox 2=103.7
CCCC#Cc1ccc2c(c1)O[C@@H](CN(C)Cc1cncnc1)[C@@H](C)CN([C@H](C)CO)S2(=O)=O	–	–	–
COc1cccc(NC(=O)N(C)C[C@H]2Oc3ncc(C#Cc4ccncc4)cc3C(=O)N([C@H](C)CO)C[C@H]2C)c1	–	·	–
CC(C)CC#Cc1ccc2c(c1)O[C@H](CN(C)C(=O)C1CC1)[C@@H](C)CN([C@H](C)CO)S2(=O)=O	·	–	–
